ATXN viability: reduces viability in counter-screen for ATXN expression inhibitors; S2 cells (HEK-293 line with an ATXN2-luciferase reporter) viability, CellTiter-Fluor protease fluorescence, 24 h; Potency, µM (doses to about 56.7 µM), usual class: cytotoxic; 400,000 tested, 0.49% active; also: nearly all actives have a fitted effect of over 40% in size
TGFb inhibitor: TGF-b pathway inhibition | Potency, µM (titrated, usually from 46.1 µM), inactives show at the top dose activity, negative = inhibition, actives largely listed as inhibitors | HepG2 CAGA-GFP TGF-b/SMAD3 reporter, GFP fluorescence, 18 h; TGF-beta stimulated, 500 pg/mL final | 410,000 tested, 1.2% active; also: % is scaled to controls: 0 for no effect and ±100 for the full control effect; nearly all actives have a fitted effect of over 65% in size
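Smad-responsive CAGA-GFP expression was quantified in HEPG2 cells exposed to compounds and 500 pg/mL final TGF-beta for 18 h at 37 degrees C; unstimulated wells defined full inhibition.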
ALOX12 inh: blocks human arachidonate 12S-lipoxygenase. P18054. purified 12hLO, xylenol orange hydroperoxide absorbance. Potency, µM (highest dose often 108 µM), for inactives: at the highest dose activity change, negative = inhibition, hits mostly inhibitors. 580,000 tested, 1.1% active. AID 1671190; also: % is scaled to controls: 0 for no effect and ±100 for the full control effect
Target sequence (P18054 whole entry, looked up): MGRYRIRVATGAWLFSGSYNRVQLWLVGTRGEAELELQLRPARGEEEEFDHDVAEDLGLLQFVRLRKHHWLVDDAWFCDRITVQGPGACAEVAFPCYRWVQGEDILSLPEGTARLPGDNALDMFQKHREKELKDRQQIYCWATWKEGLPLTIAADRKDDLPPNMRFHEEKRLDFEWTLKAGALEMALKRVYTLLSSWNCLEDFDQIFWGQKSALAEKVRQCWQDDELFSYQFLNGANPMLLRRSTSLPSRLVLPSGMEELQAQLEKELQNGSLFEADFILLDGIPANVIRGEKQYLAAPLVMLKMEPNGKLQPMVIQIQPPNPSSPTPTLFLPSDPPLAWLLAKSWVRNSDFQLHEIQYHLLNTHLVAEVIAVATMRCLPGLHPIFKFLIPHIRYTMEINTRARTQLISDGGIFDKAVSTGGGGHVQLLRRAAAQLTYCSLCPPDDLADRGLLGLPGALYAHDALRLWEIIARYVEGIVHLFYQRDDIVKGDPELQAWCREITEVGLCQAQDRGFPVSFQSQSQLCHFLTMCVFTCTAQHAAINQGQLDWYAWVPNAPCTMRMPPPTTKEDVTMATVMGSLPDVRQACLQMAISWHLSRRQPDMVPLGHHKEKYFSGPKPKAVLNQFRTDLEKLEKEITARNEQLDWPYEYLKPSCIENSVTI
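Purified human 12hLO (150 nM final) in 25 mM Hepes, 0.01% Triton X-100, pH 7.0 was preincubated 15 min at room temperature with compound. Then 40 uM arachidonic acid was added, 30 min. Hydroperoxide was read by Fe-XO absorbance ratio 573/405 nm.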
HepG2 viability: kills HepG2 cells in TGF-b inhibitor counter-screen. HepG2 CAGA-GFP viability, ATP luminescence, 18 h. Potency, µM (doses to about 46.1 µM), without a hit: top-dose activity change, negative = cytotoxicity, most hits filed as cytotoxic. 410,000 tested, 0.76% active
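CellTiter-Glo luminescence gave cytotoxicity after 18 hours at 37 degrees C. The cells were HepG2 CAGA-GFP in 1% FBS DMEM, stimulated with 500 pg/mL TGF-beta after compound addition. %Activity was normalised to no-cell wells (complete cell-killing) and DMSO (no toxicity), and curves were fitted and classified.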
ATXN2 expr inh: reduces ATXN2 reporter expression in HEK-293 cells | HEK-293 ATXN2-luciferase reporter, luminescence, 24 h | Potency, µM (doses to about 57 µM), without a hit: at the highest dose activity change, negative = inhibition, usual class: inhibitors | 360,000 tested, 0.72% active | AID 1745845; also: % is scaled to controls: 0 for no effect and ±100 for the full control effect; nearly all actives have a fitted effect of over 55% in size
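qHTS (up to 57 uM final) was run with 24 h compound exposure of reporter cells at 37 °C. Each well was multiplexed: SteadyGlo luminescence measured ATXN2-luciferase expression after a fluorogenic Gly-Phe-AFC viability readout (25 uM final).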
* marks the source's active call; other numbers are inactive results; i = inactive; ? = inconclusive; nt = no result shown; [ ] = dose if it differs, or a comment. In the library only some 2.7% were active in any assay of this set; here they are far more common. Calls follow the shape of the dose curve; as a rule, active = well fitted curve in the direction sought with a large enough effect; inconclusive = small, poorly fitted or top-dose-only effect, or another doubt; inactive = no such curve, though single readings can be large; an effect the other way counts as inactive or inconclusive. Potency is read from the fitted curve at half-maximal effect.

SMILES	ATXN viability	TGFb inhibitor	ALOX12 inh	HepG2 viability	ATXN2 expr inh
CC(=O)N1CCN(CC(O)COc2ccc(Br)cc2)CC1 (centres undefined)	i	4%	0.35µM*	27%	nt
C/C=C/C=C/C(=O)OCc1nc2c(c(=O)[nH]c(=O)n2CCCC)n1C	nt	nt	-41%	nt	nt
CCOC(=O)c1cc(NS(=O)(=O)c2ccc3ccccc3c2)cc(C(=O)OCC)c1	nt	nt	0%	nt	nt
COC(=O)c1ccccc1NC(=O)c1ccc(COc2cccc3ccccc23)o1	i	-1%	45µM*	-34%	-13%
O=[S+]1([O-])NC2(CCCN(Cc3ccsc3)C2)CNc2ccccc21 (centres undefined)	nt	nt	5%	nt	nt
COc1ccccc1NC(=O)Nc1nc(C(N)CCc2ccccc2)cs1 (centres undefined)	?	11µM*	?	10µM*	?
COc1cc(/C=C(/C#N)c2ccccn2)ccc1OCc1cccc(C(F)(F)F)c1	nt	nt	6.3µM*	nt	nt
Cc1ccc(S(=O)(=O)Nc2ccc(-c3csc(-c4ccccc4)n3)cc2)cc1	?	?	?	13µM*	-4%
O=C(O)CCc1ccc(-c2ccc(Cl)cc2)n1Cc1ccco1	i	16%	40µM*	-2%	6%
O=C(CCc1cc(Cl)no1)N(CCS(=O)(=O)N1CCOCC1)Cc1ccccn1	nt	nt	7.9µM*	nt	nt
COc1cc(OC)cc(OC(C)C(=O)Nc2cc(Cl)ccc2OC)c1 (centres undefined)	nt	nt	-4%	nt	nt
Cc1cc(NC(=O)C(C)Sc2nccn2-c2ccc(Cl)cc2)no1 (centres undefined)	nt	nt	-1%	nt	nt
Fc1ccc(-c2nnc(SCc3ncc(-c4ccccc4)o3)n2CC2CCCO2)cc1 (centres undefined)	?	-6%	?	-4%	-16%
CC(C)(O)CCc1c(-c2ccc(O)cc2O)oc2c3c(cc(O)c2c1=O)OC(C)(C)C=C3	i	?	45µM*	-103%	-10%
CC(S(=O)(=O)c1ccccc1)S(=O)(=O)c1ccccc1	i	3%	12%	3%	nt
C[C@@H]1CCCCO[C@H](CN(C)Cc2ccc(C(F)(F)F)cc2)[C@@H](C)CN([C@H](C)CO)C(=O)c2cc(NS(=O)(=O)c3cn(C)cn3)ccc2O1	?	7%	-1%	4%	10%
CC(C)CC(OC(=O)CC1Sc2ccccc2NC1=O)C(=O)NC1CCCC1 (centres undefined)	i	15%	2%	11%	-9%
Cc1ccc(-n2nc3c(N4CCC(C(=O)NCc5ccccc5C)CC4)nnc(C)c3c2C)cc1	?	18µM*	nt	-95%	?
COC(=O)c1nc(NC(=O)C[C@H]2NC(=O)c3ccccc3NC2=O)sc1CC(C)C	nt	nt	44%	nt	nt
COc1ccc(NC2CC(=O)N(C(C)C)C2=O)cc1 (centres undefined)	i	-13%	4µM*	5%	73%
CCCC(=O)N(C1CC(C)C(C#N)(C#N)C1(C#N)C#N)N(C)C (centres undefined)	?	11µM*	0%	-96%	?
COc1ccc(C(=O)CSc2ccc(-c3ccccc3)nn2)cc1	i	-8%	-1%	-14%	-6%
O=[N+]([O-])c1ccc(N2CCOCC2)cc1O	?	14%	-88%	-2%	8%
O=C(O)C(c1c[nH]c2cc(Cl)ccc12)N1CCN(Cc2ccccn2)CC1 (centres undefined)	nt	nt	-1%	nt	nt
COCCNC(=O)CS(=O)Cc1nc(-c2cccc(C)c2)oc1C (centres undefined)	nt	nt	-2%	nt	nt
SMILES	ATXN viability	TGFb inhibitor	ALOX12 inh	HepG2 viability	ATXN2 expr inh
Cc1cccc(N(CC(=O)Nc2ccccc2C(=O)NCC2CCCO2)S(C)(=O)=O)c1C (centres undefined)	nt	nt	-35%	nt	nt
CCCN(CCC)c1ccc(/C=C/c2ccnc3ccccc23)cc1	nt	217%	nt	10µM*	nt
O=Cc1s/c(=N\S(=O)(=O)c2ccccc2)n(CCCCl)c1Cl	5µM*	4µM*	?	8.9µM*	?
COc1ccc(S(=O)(=O)Nc2cc(-c3c(O)ccc4ccccc34)c(O)c3ccccc23)cc1	nt	nt	8.6µM*	nt	?
CCCCC[C@H](O)/C=C/[C@H]1C(=O)C=C[C@@H]1C/C=C\CCCC(=O)O	nt	nt	-8%[12.5 µM]	nt	nt
CN(C)c1ccc(C=c2c3ccccc3n3c2cc(-c2ccc(Cl)cc2)[n+]3C)cc1	11µM*	?	45µM*	-61%	?
COc1ccc(C)cc1Nc1n[n+](-c2ccccc2)c(-c2c(OC)ccc3ccccc23)s1	nt	?	?	-62%	?
Cn1cc(S(=O)(=O)N2CCCCCC2)cc1C(=O)NCc1ccccc1Cl	i	5µM*	-2%	1%	-29%
O=C(Nc1cccnc1)c1ccc(Br)s1	i	-9%	-59%	-2%	19%
COc1ccc(Nc2nc(N)c(C(=O)c3ccc(F)cc3)s2)cc1	?	-22%	?	-5%	nt
CC(C)(C)C1CCc2c(sc(NC(=O)CSc3ncn[nH]3)c2C#N)C1 (centres undefined)	i	?	?	-89%	?
O=Nc1c(-c2c(O)[nH]c3cc(Br)ccc23)[nH]c2ccccc12	11µM*	8.9µM*	2%	7.9µM*	?
COc1cc2ccccc2cc1C(=O)N1CCN(c2nc3c(F)cc(F)cc3s2)CC1	i	7.1µM*	-15%	-22%	?
Cc1ccc(-c2cc(C(=O)N/N=C/c3ccccc3O)n[nH]2)o1	?	?	-20%	-49%	20µM*
COc1ccc(C(=O)Oc2cc(C)ccc2C)cc1I	nt	nt	2%	nt	nt
Cn1cc(CN2CCCC(C(=O)Nc3ccc(-c4cccc(F)c4)cc3)C2)cn1 (centres undefined)	32µM*	?	-11%	-99%	nt
COc1ccccc1C(c1c(N)n(C)c(=O)n(C)c1=O)C(C)[N+](=O)[O-] (centres undefined)	i	16%	0%	-48%	16%
NC(=O)C1CCN(Cc2nc3cc(Cl)ccc3c(=O)[nH]2)CC1	i	-2%	13µM*	-32%	-23%
CN(C)CCCNC(=S)NCC(c1ccc(Cl)cc1Cl)c1c[nH]c2ccccc12 (centres undefined)	?	?	?	-159%	25µM*
Cc1ccc(Cc2c(-c3ccc(C)cc3)nc3cc(C)ccn23)cc1	32µM*	?	?	-70%	?
CCN(CC)S(=O)(=O)c1cccc(-c2n[nH]c(=S)n2CC(C)C)c1	i	-13%	32µM*	-7%	-2%
Cc1ccc(C(=O)OCC(=O)c2cc(C)n(Cc3ccco3)c2C)s1	nt	nt	-46%	nt	nt
C=CC(=O)N1C/C(=C/c2ccc(Cl)cc2)C(=O)/C(=C\c2ccc(Cl)cc2)C1	0.89µM*	2.2µM*	-27%	5µM*	2.8µM*
CC1Cc2ccccc2N1S(=O)(=O)c1cccc(C(=O)NCc2ccccn2)c1 (centres undefined)	i	?	25%	20µM*	nt
Cc1c(CC(=O)NCCc2ccccc2)c(=O)oc2cc(O)c(Cl)cc12	nt	nt	1%	nt	nt
SMILES	ATXN viability	TGFb inhibitor	ALOX12 inh	HepG2 viability	ATXN2 expr inh
O=C(NCc1ccco1)c1cccc(Nc2nc3ccc(Br)cc3[nH]2)c1	i	?	0%	-42%	-24%
O=C(O)C(c1ccccc1)N1C(=O)/C(=C\c2ccc(-c3ccc(Br)cc3)o2)SC1=S (centres undefined)	i	3%	6.3µM*	-3%	nt
CCN(Cc1cccs1)C(=O)NCC(c1ccco1)N(C)C (centres undefined)	nt	nt	19%	nt	nt
CCOC(=O)c1cnc2ccc(Cl)cc2c1Nc1cc(C)ccc1OC	nt	nt	1%	nt	nt
CCn1c(-c2cc(Br)ccc2O)n[nH]c1=S	i	-4%	45µM*	0%	-3%
CCNc1nc(-c2ccc3c(c2)CCC(=O)N3)cs1	nt	nt	20µM*	nt	nt
O=C(CN(C1CCCCC1)S(=O)(=O)c1ccc(F)cc1)NCC1CCCO1 (centres undefined)	?	4.5µM*	-8%	7.1µM*	-6%
COc1ccc2nc3cc(Cl)ccc3c(Nc3ccc(O)c(CN4CCN(C)CC4)c3)c2c1	?	11µM*	?	-72%	?
